Assay outcomes from PubChem BioAssay.
KCNQ2 enhance: KCNQ2 (rat) channel potentiation; B-score at 10 µM; 310,000 tested, 0.54% active; CHO-K1 KCNQ2, FluxOR thallium flux fluorescence; active compounds read high; AID 2239;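 active means fluorescence ratio B-score at least 3 SD of library B-scores, with initial fluorescence B-score within 3 of them, cut at about 5.3 in these data; same plate scores as AID 2156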;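 further: B-score of peak minus minimum over baseline fluorescence ratio after K+ and Tl+ stimulus; positive B-score means potentiation of KCNQ2 with more thallium influx and brighter signal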
Target sequence (O88943 whole entry, looked up): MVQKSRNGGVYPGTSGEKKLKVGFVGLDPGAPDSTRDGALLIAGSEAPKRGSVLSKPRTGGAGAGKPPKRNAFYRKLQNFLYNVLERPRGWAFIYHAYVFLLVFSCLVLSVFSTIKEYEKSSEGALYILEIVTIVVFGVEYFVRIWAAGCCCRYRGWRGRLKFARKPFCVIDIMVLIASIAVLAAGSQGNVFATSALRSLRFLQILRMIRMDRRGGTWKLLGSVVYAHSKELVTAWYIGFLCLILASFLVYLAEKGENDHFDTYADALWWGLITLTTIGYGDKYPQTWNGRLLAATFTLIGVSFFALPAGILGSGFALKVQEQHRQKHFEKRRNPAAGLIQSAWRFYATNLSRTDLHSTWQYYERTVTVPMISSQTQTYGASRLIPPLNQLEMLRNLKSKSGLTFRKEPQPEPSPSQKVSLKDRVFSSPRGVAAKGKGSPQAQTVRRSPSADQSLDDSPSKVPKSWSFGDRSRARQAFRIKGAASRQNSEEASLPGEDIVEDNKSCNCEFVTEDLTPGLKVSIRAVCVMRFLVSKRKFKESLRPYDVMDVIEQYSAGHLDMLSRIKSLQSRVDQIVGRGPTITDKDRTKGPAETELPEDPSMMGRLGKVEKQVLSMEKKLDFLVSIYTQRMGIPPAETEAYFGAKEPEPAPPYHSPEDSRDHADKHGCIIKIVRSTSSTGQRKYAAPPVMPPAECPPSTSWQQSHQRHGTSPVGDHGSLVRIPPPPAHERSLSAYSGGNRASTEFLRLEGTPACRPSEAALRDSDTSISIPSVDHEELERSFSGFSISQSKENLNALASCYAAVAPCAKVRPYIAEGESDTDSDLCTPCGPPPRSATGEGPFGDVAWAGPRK
KCNQ2 block: inhibitors of rat KCNQ2 potassium channel | 310,000 tested, 1.1% active | CHO-K1 KCNQ2, FluxOR thallium flux, 20 min; active compounds read low | O88943 | B-score at 10 µM | AID 2156;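 active means fluorescence ratio B-score at most minus 3 library SDs, with starting brightness B-score within 2 library SDs, cut at about -5.5 in these data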
Kir21 confirm: confirmation of mouse Kir2.1 potassium channel inhibitors; Kir2.1-expressing cells, FluxOR thallium flux fluorescence; active compounds read low; AID 2032; shares compounds with KCNQ2 enhance; 2,300 tested, 41% active; Tl flux remaining, % of negative control (active compounds read low), % at 10 µM;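 active means Primary-screen hit whose thallium flux fell at least 3 control SD below untreated wells in both duplicates, with normal baseline fluorescence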;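 further: 0% = blank wells without stimulus and 100% = stimulated no-compound controls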
HEK293 ctr: alters thallium flux in parental HEK293 cells, Kir2.1 counter-screen; FluxOR thallium flux fluorescence; 0% = unstimulated blank wells; 2,300 tested, 19% active; FluxOR signal as % of negative control (100 = no effect), % at 10 µM; shares compounds with KCNQ2 enhance;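 active means dye signal at least 3 control SD above or below untreated wells in both duplicates, raw fluorescence within 3, either direction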;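 further: percent is based on the flux ratio of peak minus minimum fluorescence over baseline F0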
CHO-K1 Tl ctr: parental CHO-K1 activity in KCNQ2 potentiator counter-screen | AID 2282 | 1,200 tested, 43% active | shares compounds with KCNQ2 enhance | activity increase over 3SD of controls, % at 10 µM | parental CHO-K1 cells, FluxOR thallium flux fluorescence; zero = vehicle mean+3SD, 100% = vehicle-minus-blank window;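 active means signal rise of at least 3 SD above the untreated control mean, in both duplicate wells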;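 further: counter screen of KCNQ2 potentiator hits so any rise reflects channel-independent effects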
KCNQ1 sel pot: selectivity of KCNQ2 potentiators: effect on human KCNQ1. shares compounds with KCNQ2 enhance. CHO KCNQ1 stable, FluxOR thallium flux fluorescence; beyond 3SD, as % of vehicle-control signal. activation over 3SD threshold, % at 10 µM. 1,200 tested, 28% active. AID 2283;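 active means fluorescence ratio rise of at least 3 SD of vehicle wells above their mean, in both replicate wells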;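 further: 0% = vehicle mean plus 3 SD and 100% = vehicle minus unstimulated blank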
KCNQ2 pot confirm: confirmation of rat KCNQ2 potassium channel potentiators; shares compounds with KCNQ2 enhance; CHO-KCNQ2 cells, FluxOR thallium flux fluorescence; potentiation, less the hit threshold, % at 10 µM; 1,200 tested, 68% active;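 active means fluorescence ratio rising 3 SD or more over the vehicle control mean in both replicates, plus primary screen hit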;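 further: peak minus minimum thallium fluorescence divided by baseline after K/Tl stimulus; 0% = vehicle mean plus 3 SD and 100% = vehicle minus unstimulated blank difference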
Kir21 spec: mouse Kir2.1 off-target activity of KCNQ2 potentiators; 1,200 tested, 2% active; shares compounds with KCNQ2 enhance; HEK293 Kir2.1, FluxOR thallium flux fluorescence; activity over 3SD threshold, % at 10 µM;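 active means fluorescence ratio rise of at least 3 SD above the vehicle-control mean, seen in both replicates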;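 further: 0% = vehicle mean plus 3 SD and 100% = vehicle minus no-stimulus blank window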
KCNQ2 W236L MoA: rat KCNQ2 W236L mutant potentiation by KCNQ2 potentiators. 940 tested, 10% active. AID 2558. CHO KCNQ2-W236L, automated patch clamp current. current increase over 3SD of negative controls (%), active compounds read high, % at 25 µM. shares compounds with KCNQ2 enhance;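 active means current increase at least 3 SD of the untreated controls above them in both duplicate recordings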
* marks the source's active call; other numbers are inactive results; i = inactive; / = no result shown. Hits are enriched below; roughly 1.6% of the tested compounds scored in any of these assays.

SMILES	KCNQ2 enhance	KCNQ2 block	Kir21 confirm	HEK293 ctr	others
CC(O)CNc1nc(Cl)c(C#N)s1 (stereo not given)	0.56	i	/	/
COc1ccc(NC(C)C(=O)N/N=C/c2ccccc2OCc2cccc(Br)c2)cc1 (stereo not given)	/	i	/	/
CCOCCCNC(=O)Cn1nc(Cc2ccncc2)c2ccccc2c1=O	/	i	/	/
COc1ccc(Nc2nc(-c3cccs3)nc3ccccc23)cc1S(=O)(=O)N1CCOCC1	/	i	/	/
c1cc(CN2CCCCC2)cc(OCCCNc2nc3ccccc3s2)c1	/	i	26%*	i
CCc1ccc(S(=O)(=O)NCc2csc(-c3ccccc3)n2)s1	/	i	49%*	i
Fc1cccc(/C=N/Nc2ccc3ccccc3n2)c1	12*	i	i	i	CHO-K1 Tl ctr=-14;KCNQ1 sel pot=-21;KCNQ2 pot confirm=-20;Kir21 spec=-30
COc1cc(C(=O)Nc2nc(OC)c(-c3ccccc3)c(OC)n2)cc(OC)c1OC	0.82	i	/	/
Cn1c(CNC(=O)c2ccccc2F)nnc1SCc1nc2ccccc2c(=O)[nH]1	1.2	i	/	/
CCN(CC)CCNc1nc(C(F)(F)F)nc2c1nnn2Cc1ccccc1	2.2	i	/	/
O=C(CN1CCN(Cc2ccccc2)CC1)N1CCCc2ccccc21	0.64	i	/	/
Cc1ccc(NC(=O)Cn2nc(C(=O)O)c3ccccc3c2=O)c([N+](=O)[O-])c1	0.03	i	/	/
CC1=NN(C(N)=S)C(=O)C1N=Nc1ccc(Cl)cc1Cl (stereo not given)	13*	i	i	i	CHO-K1 Tl ctr=-8;KCNQ1 sel pot=-16;KCNQ2 pot confirm=-4;Kir21 spec=-30;KCNQ2 W236L MoA=i
C=CCNC(=O)C1CC(=O)N(c2ccc(OCC(=O)Nc3c(C)cccc3C)cc2)C1 (stereo not given)	/	i	/	/
O=C(Cc1ccccc1)Nc1ccc2c(c1)CCC2	6.5*	i	i	i	CHO-K1 Tl ctr=17*;KCNQ1 sel pot=-17;KCNQ2 pot confirm=81*;Kir21 spec=-31;KCNQ2 W236L MoA=i
CCOC(=O)c1cccc(Nc2ncnc3ccc(C)cc23)c1	1.7	i	52%*	i
O=C(NCc1ccc(Cl)cc1Cl)Nc1ccccc1	11*	i	i	i	CHO-K1 Tl ctr=-3;KCNQ1 sel pot=4.9*;KCNQ2 pot confirm=29*;Kir21 spec=-34;KCNQ2 W236L MoA=9.9%*
O=[N+]([O-])c1ccc(Sc2nccn2Cc2ccccc2)c([N+](=O)[O-])c1	/	i	52%*	i
CC(C)Cn1c(=O)c(C(=O)Nc2ccccc2S(N)(=O)=O)c(O)c2ccccc21	/	i	/	/
O=C(Cn1nnc(-c2ccc([N+](=O)[O-])cc2)n1)NNC(=O)c1ccccc1	0.32	i	/	/
[O-]/C(=C(\C(=S)Nc1ccc(SC(F)F)cc1)[n+]1cccc(CO)c1)c1ccc(Cl)s1	/	i	/	/
Cc1cc(C)c(S(=O)(=O)NCCc2ccccc2)c(C)c1	/	i	50%*	i
O=C(CSc1nc(-c2ccco2)cc(C(F)(F)F)n1)N1CCN(c2cccc(Cl)c2)CC1	7.9*	i	i	76%*	CHO-K1 Tl ctr=15*;KCNQ1 sel pot=60*;KCNQ2 pot confirm=-16;Kir21 spec=-44
COc1ccc(CNC(=O)CN(C)Cc2ccc(SC)cc2)cc1	/	i	i	i
CCCn1c2ccccc2c2cnn(CC(=O)N3CCOCC3)c(=O)c21	3.1	i	/	/
SMILES	KCNQ2 enhance	KCNQ2 block	Kir21 confirm	HEK293 ctr	others
O=C(NC(=S)Nc1cccc(Cl)c1N1CCCCC1)c1ccco1	8.3*	i	i	i	CHO-K1 Tl ctr=44*;KCNQ1 sel pot=-10;KCNQ2 pot confirm=6.2*;Kir21 spec=-29;KCNQ2 W236L MoA=i
COc1ccc(OC)c(S(=O)(=O)N2CCCC(C(=O)N3CCCCCC3)C2)c1 (stereo not given)	/	i	/	/
CCS(=O)(=O)n1nc(NCc2cccc(OC)c2)nc1NCc1cccc(OC)c1	15*	i	/	/	CHO-K1 Tl ctr=78*;KCNQ1 sel pot=-7;KCNQ2 pot confirm=-25;Kir21 spec=-50
COc1ccc(CN2C(=O)c3ccccc3C2=O)cc1C(=O)O	/	i	/	/
NC(=O)CC(NC(=O)c1ccccc1)c1ccc(NCc2ccccn2)c([N+](=O)[O-])c1 (stereo not given)	/	i	/	/
CCS(=O)(=O)N1CCN(C(=O)c2cccc3ccccc23)CC1	0.65	i	/	/
CC1CCCC(NC(=O)c2ccc3c(c2)NC(=O)CS3)C1C (stereo not given)	/	i	/	/
CN1CCN(C(=O)c2ccc(CNS(=O)(=O)c3ccc(F)c(Cl)c3)cc2)CC1	0.08	i	/	/
COc1ccccc1-n1c(-c2ccccc2)c[n+]2c1CCc1ccccc1-2	/	i	/	/
COc1cc(/C=C/C(=O)O)cc(S(=O)(=O)N2CCN(S(=O)(=O)c3ccc(Cl)cc3)CC2)c1OC	/	i	/	/
CCN1CCN(Cc2c3ccccc3cc3ccccc23)CC1	/	i	/	/
CCCn1nc(NC(=O)CC(C)C)c2cc3cccc(C)c3nc21	5.3*	i	i	i	CHO-K1 Tl ctr=-19;KCNQ1 sel pot=-32;KCNQ2 pot confirm=-20;Kir21 spec=-41
O=C(Nc1ccc2c(c1)OCO2)C(c1ccccc1)N1CCCCC1 (stereo not given)	/	i	/	/
Cn1c(=O)c2c(nc3n2CC(O)CN3c2ccccc2)n(C)c1=O (stereo not given)	/	i	/	/
CCCCN1CCc2c1nc1ccc(Br)cc1c2N	0.03	i	24%*	i
CN(c1ccc(OCC(=O)NCCc2ccccc2)cc1)S(=O)(=O)c1ccc(Cl)cc1	/	i	/	/
CSc1nc2ccc3nc(NC(=O)c4ccc(C)cc4)sc3c2s1	0.66	i	/	/
COc1cccc(/C=N/n2c(SC)nnc2-c2ccccc2)c1O	5.3*	i	i	i	CHO-K1 Tl ctr=-24;KCNQ1 sel pot=-4;KCNQ2 pot confirm=-13;Kir21 spec=-29
CCc1nc(N2CCCCC2)c2oc3ccccc3c2n1	/	i	/	/
COc1ccccc1C(=O)NNC(=O)C(=O)Nc1ccc(C)c(Cl)c1	28*	i	i	312%*	CHO-K1 Tl ctr=78*;KCNQ1 sel pot=-9;KCNQ2 pot confirm=54*;Kir21 spec=-27;KCNQ2 W236L MoA=i
COCCN(C(=O)Cc1cccs1)C(C(=O)NCc1ccc(OC)cc1)c1ccc(C)cc1 (stereo not given)	0.07	i	/	/
CC(C)n1nc(C(=O)Nc2ccccc2N2CCOCC2)c2ccccc2c1=O	/	i	/	/
Cc1ccccc1CSCc1nc2ccccc2[nH]1	/	i	/	/
Cc1ccc(S(=O)(=O)NCC(=O)NCCc2c[nH]c3ccccc23)cc1C	/	i	/	/
Cc1occc1C(=O)NNC(=S)NC(=O)COc1ccc(Cl)cc1Cl	9.5*	i	i	149%*	CHO-K1 Tl ctr=-18;KCNQ1 sel pot=93*;KCNQ2 pot confirm=6.5*;Kir21 spec=-25;KCNQ2 W236L MoA=i
CCOc1cc(N2CCOCC2)c(OCC)cc1NC(=O)C1CCCC1	4.2	i	/	/
